Bioassay records: PubChem, several laboratories
Only some compounds are listed: those with a hit (about 2.6% of all), similar ones and a draw of the others.
IDE cell activ = IDE (human) activation, cell-based; P14735; HEK cells, FAbeta-B cleavage, fluorescence polarization; 0% vehicle, 100% cell-free pure enzyme wells; activation, % at 5.96 µM; 340,000 tested, 0.073% active;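 active = activation above the mean of all tested compounds plus 3 SD, set per screening campaign, cut at about 17% in these data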
CRFR2-BP antag = blocks CRF-induced signaling of the CRF-BP/CRF-R2 complex | HEK293 CRF-R2/CRF-BP, CRF-induced calcium fluorescence | inhibition, % at 11.8 µM | 350,000 tested, 0.59% active;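 active = inhibition of the ligand-induced calcium signal above about 50% at the single tested concentration, limit read from the data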
CRFBP-R2 agonist = CRF-BP/CRF-R2 complex agonism; HEK293 CRF-R2/CRF-BP, calcium dye fluorescence (FLIPR); percent of saturating CRF peptide response; activation, % at 13.2 µM; 350,000 tested, 0.46% active; AID 588473;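 active = activation of at least 50%, plus an integration ratio under a set limit after plate pattern correction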;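 also: plate controls were neutral control wells without compound for no effect and CRF at EC100 for full effect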
TPT1 inh = inhibitors of Candida albicans tRNA 2'-phosphotransferase TPT1; inhibition, % at 5 µM; recombinant caTPT1, FP RNA substrate dephosphorylation; AID 1962; 300,000 tested, 0.81% active;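 active = inhibition above the mean of all tested compounds plus 3 SD, set per screening campaign, cut at about 24% in these data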;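 also: plate controls were DMSO alone for no effect and ferristatin control at 100 nM for full effect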
IDE inh = inhibitors of human insulin-degrading enzyme in cells. 320,000 tested, 0.41% active. HEK cells, FAbetaB cleavage, fluorescence polarization. inhibition, % at 5.59 µM;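 active = percent inhibition above the average of all tested compounds plus 3 SD, set per screening campaign, cut at about 16% in these data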;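 also: IDE supplied by intact live HEK cells; FP after avidin binding of uncleaved biotin substrate so inhibition keeps polarization high; 0% = DMSO wells and 100% = 60 µM reference IDE inhibitor Ii1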
Myeloid diff MLP = compounds promoting myeloid differentiation; calls only at 10 µM; AID 624256; ER-HoxA9 myeloid progenitors, lysozyme-GFP differentiation, flow cytometry; 360,000 tested, 1% active;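 active = normalized GFP-positive differentiation at or above the plate's own cutoff, the solvent-only control mean plus 3 SD; inconclusive = no clear call, values can overlap the other calls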;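 also: cells exposed to compound for four days before flow analysis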
* = called active by the depositor; i = inactive; ? = inconclusive; nt = no result given; + = active, no number.

SMILES	IDE cell activ	CRFR2-BP antag	CRFBP-R2 agonist	TPT1 inh	IDE inh	Myeloid diff MLP
CCCCOC(=O)c1ccc(-c2ccc(/C=N/NC(=S)NCC)o2)cc1	8	-10	6	5	5	+
CN(C)/C=C1\C=C2C(=O)c3ccccc3N2C1=O	46*	-220	217*	-14	12	+
COc1ccc2nc(NC(=O)CSC(C)C(=O)Nc3cc(C)on3)sc2c1 (centres undefined)	8	3	-2	5	2	i
COc1ccc(NC(=O)Nc2nnc(C(C)(C)C)s2)cc1	-11	58*	4	-1	0	?
COc1ccc(NC(=O)Nc2ccc3c(c2)OCO3)c(C)c1	5	53*	-1	-2	2	i
CC(=O)Nc1ccc2c(c1)Cc1cc(N3C(=O)C=CC3=O)ccc1-2	-27	-40	51*	nt	nt	i
CCC(C)/C(C)=N/NC(=O)c1ccc(COc2ccc(Cl)c(C)c2)cc1 (centres undefined)	-2	-35	9	1	4	+
Cc1cc(N2CCOCC2)nc(N)n1	0	-61	164*	-2	6	i
O=C1OC2(CCCCC2)OC(=O)C1=CNc1ccc2c(c1)OCO2	0	9	-1	-4	5	i
CCOC(=O)c1cc2c(ccn2C)n1CC(=O)N(Cc1ccccc1)c1ccccc1	4	8	5	-6	-2	+
Cc1cc(C)c(C(=O)c2ccccc2C(=O)O)c(C)c1	nt	nt	nt	nt	nt	i
N#CC1=C(N)OC2=C(C(=O)CC(c3ccccc3)C2)C1c1ccc2c(c1)OCO2 (centres undefined)	-3	59*	-2	0	3	i
Cc1ccc(OCC(=O)NC(=S)Nc2ccccn2)c(Br)c1	1	4	4	2	0	i
O=C(O)C1CCCN1S(=O)(=O)c1ccccc1 (centres undefined)	-2	0	0	2	-5	+
CC(C)CCOP(=O)(c1ccc(N(C)C)cc1)C(Nc1ccccc1)c1ccc(N(C)C)cc1 (centres undefined)	5	111*	8	3	0	i
O=C(NCC1CCCO1)C(=O)N/N=C\c1ccc2c(c1)OCO2 (centres undefined)	-3	13	-2	nt	nt	nt
COc1ccc(Cl)cc1NC(=O)c1[nH]c(C)c(C(C)=O)c1C	5	9	2	1	3	nt
COc1ccc(N2CC(C(=O)N/N=C/c3cc([N+](=O)[O-])ccc3O)CC2=O)cc1 (centres undefined)	1	6	-1	0	-3	i
O=C(O)C1CC(=O)N(CCOc2ccccc2)C1 (centres undefined)	1	63*	8	0	1	i
CCOC(=O)c1nc2cc3n(c(CC(C)C)c-2c1C)CC(C)=C3C	8	33	31	13	2	+
O=C1C=C(c2cc3ccccc3s2)C[C@@H](c2ccc(Cl)cc2)C1	-1	3	1	nt	1	i
Cc1ccc(-n2nc3ccc(N)cc3n2)c(C)c1	0	-1	0	1	-1	i
C=CCn1c(=O)/c(=C2/SC(C)=C(C)N2CC)s/c1=C1/C(=O)N(CC)C(=S)N1c1ccccc1	6	-6	1	6	-1	+
CCCCNC(=O)C(NC(=O)c1ccccc1)C(=O)c1ccccc1 (centres undefined)	nt	nt	nt	nt	nt	i
CC1(C)C=Cc2c(ccc3c2OC[C@H](c2ccc(O)cc2O)C3)O1	18*	2	3	nt	-4	i
SMILES	IDE cell activ	CRFR2-BP antag	CRFBP-R2 agonist	TPT1 inh	IDE inh	Myeloid diff MLP
Cc1cc(C)n2c(SCC(=O)NCc3ccco3)nnc2n1	2	20	-2	2	2	i
Cc1noc(C)c1C(=O)N(C)C[C@@H]1OCc2ccccc2-c2c(n(C)c3ccccc23)C(=O)N([C@H](C)CO)C[C@H]1C	nt	-18	0	nt	nt	i
CC(=O)Nc1ccc(NS(=O)(=O)c2ccc3ccccc3c2)cc1	3	-12	2	2	5	+
COc1cc(/C=C2\SC(=Nc3ccc(Cl)c(C(=O)O)c3)NC2=O)c(Br)c(Br)c1O	-96	-194	201*	nt	nt	i
O=c1cc(-c2ccccc2)[nH]n1-c1ccc([N+](=O)[O-])cc1	5	51*	32	0	4	i
CCN(CC)S(=O)(=O)c1ccc2c(c1)N(CC(=O)NCc1ccccn1)C(=O)CO2	-1	-7	2	-1	-2	i
CCc1ccc(S(=O)(=O)Nc2ccc(O)c3c(=O)cc(-c4ccccc4Cl)oc23)cc1	3	-9	3	-1	1	i
O=C(c1ccc([N+](=O)[O-])s1)N1CCc2ccccc21	2	7	-1	1	3	+
O=C(c1ccc([N+](=O)[O-])cc1)N(Cc1ccc(Br)cc1)N1C(=O)CCCC1=O	3	-4	59*	-1	3	i
S=C1NC(c2cccs2)=CC(c2ccc(Br)cc2)N1 (centres undefined)	-4	-9	-1	3	17*	?
CC[C@@H](C(=O)[C@@H](C)[C@@H](O)[C@H](C)CCc1ccc(C)c(O)c1C(=O)O)[C@H]1O[C@](CC)([C@H]2CC[C@](O)(CC)[C@H](C)O2)C[C@@H]1C	0	-2	118*	-3	-2	?
c1cnc2nc3c4ccccc4c4ccccc4c3nc2c1	4	12	5	nt	nt	+
CN(C)c1ccc(N=C/C=C2\N(C)c3ccccc3C2(C)C)cc1	-13	-17	5	9	-2	+
COc1ccc(CNC(=O)CCc2nc3cc(S(=O)(=O)N(C)C)ccc3n2C)cc1OC	-3	64*	-1	0	4	i
Cc1cc(NC(=O)CCSc2nc(-c3ccco3)cc(C(F)(F)F)n2)no1	3	91*	2	1	1	i
CC(=O)Nc1ccc(S(=O)(=O)NNC(=S)NCc2ccco2)cc1	-4	12	-3	-3	-1	+
CCN(c1ccccc1)S(=O)(=O)c1ccc(N2CCN(c3ccc(OC)cc3)CC2)nc1	26*	7	0	nt	0	i
Cc1ccc(NC(=O)CCNS(=O)(=O)c2cccc3nonc23)cc1	3	9	-3	-2	11	i
CCCn1c(/C=N/Nc2nc3ccccc3[nH]2)nc2ccccc21	3	-26	-1	nt	nt	?
O=C(NC(=S)Nc1ccccc1C(=O)O)c1cncc(Br)c1	-2	2	0	-2	-2	i
COc1ccc(/C=C/CN2CCN(CCc3ccccc3)C(CCO)C2)cc1 (centres undefined)	0	-6	-1	4	4	+
O=S(=O)(Nc1ccc(S(=O)(=O)N2CCCC2)cc1)c1ccc(F)cc1F	3	8	-1	nt	5	i
